Measurements taken from the supplement of paper PMC9135407.
Where a name gives a salt, the structure may show the parent alone.

tested on: primary human hepatic stellate cells (donor 1); experiment: ACTA2 mRNA fold change vs DMSO (normalised to PSMB2); higher = more ACTA2 expression; details: 48 h
Protocol: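 Secondary qRT-PCR screen in primary human HSCs (donor 1), 384-well plates, with compounds dispensed in quadruplicate and incubated for 48 h. Cells-to-CT lysates were used for multiplexed TaqMan qPCR of ACTA2 or COL1A1 with PSMB2 as reference. Fold changes versus DMSO come from a linear model (Ct_gene ~ Ct_PSMB2 + plate + chemical). A hit is defined as COL1A1 and ACTA2 FC <0.5 (FDR <0.05) with PSMB2 between 0.2 and 2.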

SMILES	ACTA2 mRNA fold change
CCOC(=O)C1=C(COCCN)NC(C)=C(C(=O)OC)C1c1ccccc1Cl (stereo not given) (33.3333 µM)	0.084
Cc1ccc(-c2ccc3c(ccc4sc5c(c43)NC[C@@H](C)NC5=O)n2)cn1 (33.3333 µM)	1.65
O=C(Nc1ncc(SCCN2CCCC2)s1)[C@]1(c2ccc(S(=O)(=O)C3CC3)cc2)C[C@H]1C1CCCCC1 (11.1 µM)	0.00928
Nc1ccc(C(=O)Nc2cccc(-c3nc(N4CCOCC4)c4oc5ncccc5c4n3)c2)cn1 (6.66667 µM)	1.8
CC1(C)CC(=O)c2c(C(F)(F)F)nn(-c3ccc(C(N)=O)c(N[C@H]4CC[C@H](OC(=O)CN)CC4)c3)c2C1 (33.3333 µM)	0.967
CCc1cc2c(cc1CC)CC(NC[C@H](O)c1ccc(O)c3[nH]c(=O)ccc13)C2 [Indacaterol Maleate] (33.3333 µM)	0.0334
CC(C)c1ccc(C(=O)c2cccs2)c(SCCCCCCCCN(C)C)n1 (33.3333 µM)	0.846
c1cc(OCCN2CCCCC2)cc(-c2n[nH]c3ccc(-c4nnc[nH]4)cc23)c1 (33.3333 µM)	0.0437
CN(C)Cc1c(C(=O)NCCOc2ccc(C(=O)NO)cc2)oc2ccccc12 (33.3333 µM)	0.00935
CC(C)(C)c1cc(NC(=O)Nc2ccc(-c3cn4c(n3)sc3cc(OCCN5CCOCC5)ccc34)cc2)no1 [Quizartinib  (AC220)] (11.1 µM)	0.258
